Target: AGT mutant of Example 4 (GST fusion) (Homo sapiens, UniProt P16455 SEQ:1-207, Gly131Lys, Gly132Thr, Met134Leu, Arg135Ser, Asn157Gly, Ser159Glu)
Assay: competition; reactivity with BG-modified oligonucleotide
Conditions: tags: N-terminal GST (pGEX-2T); ssDNA; O6-benzylguanine at position 14
Description: Reactivity against DNA-based substrates measured with a BG-Cy3 assay: BG-Cy3 is prepared by reacting the previously described O⁶-(4-aminomethyl-benzyl)guanine (Keppler et al., NatureBiotechnol. 21:86-89, 2003) with the commercially available N-hydroxysuccinimide ester of Cy3, (Cy3-NHS, Amersham). The coupling reaction is performed at ambient temperature in N,N-dimethylformamide in the presence of 1 eq. of triethylamine. The BG-Cy3 conjugate is purified by reversed-phase HPLC on a C18-column by using linear gradients from 0.1% trifluoroacetic acid to acetonitrile. After solvent evaporation BG-Cy3 is dissolved in dimethyl sulfoxide and stored at −20° C. For measuring the reactivity with DNA-based substrates, a reaction mixture containing different concentrations (0 to 5 µM) of oligonucleotide SEQ ID NO:2 (modified in position 14), GST-AGT fusion protein at 0.2 µM and BG-Cy3 at […] in reaction buffer (50 mM HEPES, pH 7.2, 1 mM DTT, […] BSA) is incubated in microtiterplates. Fluorescence of the Cy3 derivative (excitation 519 nm, emission at 572 nm) is measured on a Spectramax Gemini plate reader (Molecular Devices).

Chain of AGT mutant of Example 4 (GST fusion) (P16455 whole entry G131K/G132T/M134L/R135S/N157G/S159E, the tested form may be a part): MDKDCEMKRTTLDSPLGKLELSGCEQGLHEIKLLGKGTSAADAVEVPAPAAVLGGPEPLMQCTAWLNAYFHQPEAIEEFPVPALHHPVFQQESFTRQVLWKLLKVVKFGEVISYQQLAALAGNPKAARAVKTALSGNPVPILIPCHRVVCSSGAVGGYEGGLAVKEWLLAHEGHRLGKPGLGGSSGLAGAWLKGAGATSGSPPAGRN

Sequence | binding signal
GTGGTGGGCAGCTGAGGCGTGG | ≥ 1000 fold reduced vs PGEG-hAGT

Source: US20070207532, “Mutants Of O6-Alkylguanine-Dna Alkyltransferase” (published 2007)
